Test results taken from PubChem BioAssay (NCI).
About 79,000 compounds went through this panel and 15% of them were active in at least one assay; those are over-represented in the sample as a whole. Unmarked numbers belong to inactive results. Activity calls are given as the source filed them. No stated cut-off is given here; in the data, active means growth inhibition above about 70%; inactive means the rest.

Test: NCI Yeast Anticancer Drug Screen. Data for the rad50EPP+ strain (AID 151);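 further: 0% = growth of vehicle-treated control cultures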
Details: S. cerevisiae rad50 mutant strain, active compounds read high
Description: Growth inhibition of yeast strains with defined genetic alterations is measured as a screen for potential anti-cancer activity. Selected strains with alterations in DNA damage repair or cell cycle control were exposed to compounds and growth inhibition was measured relative to vehicle treated controls. The strain used in this assay is rad50EPP+

| Structure (SMILES) | growth inhibition (at 1.2 µM) [%] | growth inhibition (at 3.7 µM) [%] | growth inhibition (at 11.0 µM) [%] | growth inhibition (at 33.0 µM) [%] | growth inhibition (at 100.0 µM) |
| --- | --- | --- | --- | --- | --- |
| COc1ccc(/C(C#N)=C/c2ccc(OC)c(OC)c2)cc1 | -17 | 0 | 8 | 60 | 54% |
| CCOC(=O)C1=C(C)NC(C)=C(C(=O)OCC)C1c1ccc(C)cc1 | -21 | -27 | -25 | -13 | 27% |
| O=C1c2c(O)cccc2-c2nn(CCNCCO)c3ccc(NCCNCCO)c1c23 | 15 | 19 | 39 | 54 | 77% (active) |
| O=S(=O)(N/N=C/c1cccc(Cl)c1)c1ccccc1 | 4 | 8 | 18 | 18 | 25% |
| COc1ccc(N=N/C(=N\NC(=O)c2cc(Br)ccc2O)c2ccc(N(CCC#N)CCC#N)cc2OC)cc1 | -4 | -7 | -11 | -19 | 24% |
| CCCCCCSc1nc(COC(=O)NC)c(COC(=O)NC)n1C | -3 | -6 | -6 | 5 | 87% (active) |
| O=C1C=CC(=Nc2ccccc2)c2ccccc21 | 3 | 8 | 28 | 53 | 70% (active) |
| CCn1ncc(N=O)c1N | 0 | -4 | 3 | 28 | 71% (active) |
